Measurements taken from PubChem BioAssay.
Unmarked numbers belong to inactive results. For some assays here: Measured potencies and affinities stand elsewhere. Active and inactive are the calls of the source. Unless noted, how the calls were made is not given here.

Experiments:
[1] = antimalarial activity against Dd2 strain (AID 2302;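 active means growth inhibition above 50% at the single 2 µM test dose, taken to imply half-maximal potency below 2 µM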;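 further: 0% = DMSO untreated growth and 100% = chloroquine plus artemisinin killed control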); conditions: P. falciparum Dd2 in RBCs, LDH growth readout, 72 h; at 2 µM; active compounds read high
[2] = HepG2 cytotoxicity, primary screen, cytotoxicity control for P. falciparum antimalarial project, cell-based, ATP luminescence (AID 2303;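 active means inhibition above 50%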;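 further: 0% = DMSO wells and 100% = digitonin-killed cells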); conditions: HepG2 viability, 24-48 h, at 10 µM, active compounds read high
[3] = target: L-lactate dehydrogenase (Plasmodium falciparum (isolate CDC / Honduras)) (UniProt Q27743); assay: PfLDH activity inhibition – cell lysate, 3D7 strain, counter-screen for P. falciparum growth inhibition project (AID 2304);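 further: 0% = vehicle and 100% = reference inhibitor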; conditions: P. falciparum 3D7 crude extract, LDH APAD/NBT absorbance; at 2 µM; active compounds read high
L-lactate dehydrogenase (Plasmodium falciparum (isolate CDC / Honduras)), sequence (Q27743 whole entry, looked up): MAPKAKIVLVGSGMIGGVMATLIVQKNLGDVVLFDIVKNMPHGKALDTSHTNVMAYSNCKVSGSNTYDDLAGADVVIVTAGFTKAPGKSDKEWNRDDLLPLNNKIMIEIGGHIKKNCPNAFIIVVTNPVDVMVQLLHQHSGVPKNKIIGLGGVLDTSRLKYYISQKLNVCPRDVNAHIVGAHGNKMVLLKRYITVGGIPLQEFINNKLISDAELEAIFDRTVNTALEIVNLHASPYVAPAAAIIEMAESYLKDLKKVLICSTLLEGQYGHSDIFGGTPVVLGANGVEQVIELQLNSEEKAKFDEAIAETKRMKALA

[4] = inhibition of 3D7 malaria parasite growth – strain 3D7 (AID 2306);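 further: 0% = DMSO wells and 100% = chloroquine plus artemisinin control wells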; conditions: P. falciparum 3D7 erythrocytic growth, LDH absorbance, 72 h; at 2 µM; active compounds read high
[5] = target: Calcium-dependent protein kinase 1 (Plasmodium falciparum (isolate 3D7)) (UniProt P62344); assay: PfCDPK1 kinase inhibitors, biochemical, TCAMS library (AID 1159585; cut-off not given, nearly all actives have IC50 up to about 0.98 µM;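 further: inhibitors leave more ATP so luminescence rises with inhibition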); conditions: recombinant PfCDPK1, Kinase-Glo ATP depletion luminescence
Calcium-dependent protein kinase 1 (Plasmodium falciparum (isolate 3D7)), sequence (P62344 whole entry, looked up): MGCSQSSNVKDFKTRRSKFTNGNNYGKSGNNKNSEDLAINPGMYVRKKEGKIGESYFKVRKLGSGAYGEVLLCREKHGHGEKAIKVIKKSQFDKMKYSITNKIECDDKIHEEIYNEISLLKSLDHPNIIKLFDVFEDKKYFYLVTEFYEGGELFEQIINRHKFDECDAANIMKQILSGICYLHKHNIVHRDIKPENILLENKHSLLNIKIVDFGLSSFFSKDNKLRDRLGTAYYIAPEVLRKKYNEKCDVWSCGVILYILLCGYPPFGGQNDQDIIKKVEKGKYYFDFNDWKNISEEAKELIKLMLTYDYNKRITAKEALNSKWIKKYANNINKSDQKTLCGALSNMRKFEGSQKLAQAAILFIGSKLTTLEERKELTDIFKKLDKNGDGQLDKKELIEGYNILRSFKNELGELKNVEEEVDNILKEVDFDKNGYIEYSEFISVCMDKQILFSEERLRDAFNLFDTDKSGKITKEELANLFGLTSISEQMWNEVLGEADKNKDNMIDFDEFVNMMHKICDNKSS

[6] = target: Plasmodium falciparum protein kinase 6 (PK6, PF3D7_1337100) (UniProt Q8IDW1); assay: PfPK6 kinase inhibitors, biochemical, TCAMS library (AID 1159586); conditions: recombinant PfPK6, Kinase-Glo ATP depletion luminescence
Plasmodium falciparum protein kinase 6 (PK6, PF3D7_1337100), sequence (Q8IDW1 1-305): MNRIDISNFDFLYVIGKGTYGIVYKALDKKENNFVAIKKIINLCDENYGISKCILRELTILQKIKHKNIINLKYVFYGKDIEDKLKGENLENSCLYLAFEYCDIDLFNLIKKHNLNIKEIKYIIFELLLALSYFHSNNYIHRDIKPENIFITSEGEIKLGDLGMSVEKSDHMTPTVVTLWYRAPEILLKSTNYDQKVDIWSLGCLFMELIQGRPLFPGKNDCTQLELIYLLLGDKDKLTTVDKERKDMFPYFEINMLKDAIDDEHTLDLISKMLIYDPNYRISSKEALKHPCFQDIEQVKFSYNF

[7] = target: Protein kinase 7 (PK7), Plasmodium falciparum 3D7 (PF3D7_0213400) (UniProt Q7YTF7); assay: inhibition of Plasmodium PK7 catalytic activity – biochemical, TCAMS antimalarial set, Kinase-Glo luminescence (AID 1159587); conditions: recombinant PfPK7, Kinase-Glo ATP depletion luminescence
Protein kinase 7 (PK7), Plasmodium falciparum 3D7 (PF3D7_0213400), sequence (Q7YTF7 1-343): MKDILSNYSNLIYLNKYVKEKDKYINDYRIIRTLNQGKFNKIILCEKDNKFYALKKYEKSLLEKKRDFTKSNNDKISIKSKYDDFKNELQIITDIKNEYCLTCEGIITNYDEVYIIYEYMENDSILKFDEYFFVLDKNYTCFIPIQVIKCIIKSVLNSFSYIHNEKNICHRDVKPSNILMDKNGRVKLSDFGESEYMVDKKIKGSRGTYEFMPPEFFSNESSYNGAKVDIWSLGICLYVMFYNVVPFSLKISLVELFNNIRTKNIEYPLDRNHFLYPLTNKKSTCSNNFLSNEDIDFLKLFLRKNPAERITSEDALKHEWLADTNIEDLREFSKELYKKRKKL

[8] = target: Calcium-dependent protein kinase 4 (Plasmodium falciparum (isolate 3D7)) (UniProt Q8IBS5); assay: PfCDPK4 kinase inhibitors, biochemical, TCAMS library (AID 1159588; cut-off not given, nearly all actives have IC50 up to about 0.91 µM); conditions: recombinant PfCDPK4, Kinase-Glo ATP depletion luminescence
Calcium-dependent protein kinase 4 (Plasmodium falciparum (isolate 3D7)), sequence (Q8IBS5 whole entry, looked up): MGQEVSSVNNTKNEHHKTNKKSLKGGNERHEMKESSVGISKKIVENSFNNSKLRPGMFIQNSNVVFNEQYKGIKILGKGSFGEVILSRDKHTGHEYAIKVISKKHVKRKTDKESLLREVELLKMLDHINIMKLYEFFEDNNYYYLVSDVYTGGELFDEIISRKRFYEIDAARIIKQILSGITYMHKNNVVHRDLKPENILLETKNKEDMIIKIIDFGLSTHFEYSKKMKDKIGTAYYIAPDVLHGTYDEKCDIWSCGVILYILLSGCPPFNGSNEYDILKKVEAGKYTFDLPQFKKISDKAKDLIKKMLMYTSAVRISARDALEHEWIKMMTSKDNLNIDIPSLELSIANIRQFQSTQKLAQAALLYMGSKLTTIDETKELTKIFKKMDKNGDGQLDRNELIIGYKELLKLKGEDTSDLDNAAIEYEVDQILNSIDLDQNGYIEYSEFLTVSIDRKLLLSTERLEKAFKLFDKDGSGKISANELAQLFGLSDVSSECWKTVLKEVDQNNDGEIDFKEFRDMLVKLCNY

| Structure (SMILES) | growth inhibition [1] | inhibition [2] | inhibition [3] | growth inhibition [4] | outcome [5] | outcome [6] | outcome [7] | outcome [8] |
| --- | --- | --- | --- | --- | --- | --- | --- | --- |
| Cc1cccc(-c2ccc(NC(=O)C3CCN(Cc4cccc(O)c4)CC3)cc2)c1 | 64% (active) | 21% | 0% | 92% (active) | inactive | inactive | inactive | inactive |
| FC(F)(F)c1ccc2nc(-c3cccc(-c4ccc(CNCc5ccccc5)cc4)c3)[nH]c2c1 | 99% (active) | 25% | -4% | 101% (active) | inactive | inactive | inactive | inactive |
| COC(=O)COc1cc(C(=O)NCCCCN2CCC(c3ccc4c(c3OC)CCCC4)CC2)ccc1-c1ccc(Cl)cc1 | 21% | 32% | 2% | 97% (active) | inactive | inactive | inactive | inactive |
| CC(CN1CCN(C)CC1)C(=O)Nc1cccc(-c2cccc(-c3nc4ccc(F)cc4[nH]3)c2)c1 (stereo not given) | 78% (active) | 23% | -2% | 101% (active) | inactive | inactive | inactive | inactive |
| O=[N+]([O-])c1cccc(NC(=S)N2CCCN(Cc3ccc(C(F)(F)F)cc3)CC2)c1 | 49% | 11% | 0% | 90% (active) | inactive | inactive | inactive | inactive |
| NC1=NC(c2ccccc2)(c2ccccc2)C(=O)N1Cc1ccc(-c2cccnc2)cc1 | 94% (active) | 15% | 5% | 99% (active) | inactive | inactive | inactive | inactive |
| Cc1ccccc1C1CCN(C2CCC(NC(=O)/C=C/c3cccc(Cl)c3)CC2)CC1 (stereo not given) | 34% | 70% (active) | -3% | 98% (active) | inactive | inactive | inactive | inactive |
| COc1ccccc1C(C)NCC(=O)Nc1cc(C(F)(F)F)ccc1Cl (stereo not given) | 85% (active) | 4% | -3% | 97% (active) | inactive | inactive | inactive | inactive |
| CC(C)(C)c1ccc(CN2CCC(NC(=O)c3ccc(-c4cccc(F)c4)s3)CC2)cc1 | 24% | 35% | 0% | 92% (active) | inactive | inactive | inactive | inactive |
| CC[C@H](NC(=O)c1c(CCCN2CCN(c3ccccc3)CC2)c(-c2ccccc2)nc2cc(O)ccc12)c1ccccc1 | 97% (active) | 12% | 6% | 96% (active) | inactive | inactive | inactive | inactive |
| COc1ccc2nccc([C@@H](O)CN3CCC(NC(=O)C(=Cc4ccc(Cl)cc4Cl)c4ccc(-c5ccccc5)cc4)CC3)c2c1 | 98% (active) | 1% | -2% | 100% (active) | inactive | inactive | inactive | inactive |
| CC(=O)c1c(C)[nH]c(C(=O)Nc2ccc(-c3nc4ccc(C)cc4s3)cc2)c1C | 40% | 11% | -2% | 92% (active) | inactive | inactive | inactive | inactive |
| NC(N)=Nc1nc(-c2cccc(NC(=O)NCC(c3ccccc3)c3ccccc3)c2)cs1 | 87% (active) | -3% | 1% | 100% (active) | inactive | inactive | inactive | inactive |
| Oc1ccccc1CN1CCN(C(c2ccccc2)c2ccccc2)CC1 | 90% (active) | -4% | -1% | 98% (active) | inactive | inactive | inactive | inactive |
| NC(N)=Nc1nc(CCCCCCCCc2csc(N=C(N)N)n2)cs1 | 28% | 27% | 0% | 100% (active) | inactive | inactive | inactive | inactive |
| OCCOCCNCc1cccc(C#Cc2cc3ncnc(Nc4ccc(OCc5cccc(F)c5)c(Cl)c4)c3s2)n1 | 46% | 35% | 0% | 96% (active) | inactive | inactive | inactive | inactive |
| COc1ccc2nccc([C@@H](O)CN3CCC(NC(=O)/C=C/c4cccc(NC(C)=O)c4)CC3)c2c1 | 60% (active) | 5% | 0% | 90% (active) | inactive | inactive | inactive | inactive |
| Cc1cccc2[nH]c(-c3ccc(-c4cccc(CN5CCC(CCN6CCCCC6)CC5)c4)s3)nc12 | 100% (active) | 99% (active) | -3% | 101% (active) | inactive | inactive | inactive | inactive |
| c1ccc(OCCOc2ccc(Nc3ccnc4cc5ccccc5cc34)cc2)cc1 | 96% (active) | 44% | 7% | 102% (active) | inactive | inactive | inactive | inactive |
| CCCN(CCCN(CCCN(CCC)C(C)C)c1cc(C)nc(Nc2ccc(Cl)cc2)n1)C(C)C | 99% (active) | 39% | 0% | 102% (active) | inactive | inactive | inactive | inactive |

| Structure (SMILES) | growth inhibition [1] | inhibition [2] | inhibition [3] | growth inhibition [4] | outcome [5] | outcome [6] | outcome [7] | outcome [8] |
| --- | --- | --- | --- | --- | --- | --- | --- | --- |
| CC(=O)Nc1ccc(OCCN(Cc2ccccc2OC(F)(F)F)c2ccc(C(F)(F)F)c(C#N)c2)c(Cl)c1 | 96% (active) | 8% | 5% | 96% (active) | inactive | inactive | inactive | inactive |
| COc1ccccc1CCNc1nc(C)cc(N[C@@H](CC(C)C)C(=O)NCc2cccs2)n1 | 31% | 20% | 0% | 96% (active) | inactive | inactive | inactive | inactive |
| COc1ccc(-c2ccc(NC(=O)c3ccc(C#N)cc3)cc2)cc1CN1CCNCC1 | 42% | 23% | 0% | 96% (active) | inactive | inactive | inactive | inactive |
| CCCN1CCN(Cc2ccc(C(=O)Nc3ccc(Cl)cc3)cc2)CC1 | 14% | 48% | -2% | 94% (active) | inactive | inactive | inactive | inactive |
| NC1CCN(c2nc(NCCCc3ccc(O)cc3)nc(NCc3ccccc3-c3ccc(C(F)(F)F)cc3)n2)CC1 | 88% (active) | 15% | 1% | 101% (active) | inactive | inactive | inactive | inactive |
| COc1ccc(C(=O)Nc2cc(Cl)c3c(c2)C2CCCN2CC3)cc1C(F)(F)F (stereo not given) | 33% | 35% | -1% | 99% (active) | inactive | inactive | inactive | inactive |
| CCOC(=O)C1=C(C)NC2=C(C(=O)CC(C)(C)C2)C1c1ccc(Br)cc1 (stereo not given) | 66% (active) | 0% | 2% | 90% (active) | inactive | inactive | inactive | inactive |
| Cc1ccc(NC(=O)c2ccc(NCCCN(C)Cc3ccccc3)c([N+](=O)[O-])c2)cc1F | 61% (active) | 12% | -7% | 101% (active) | inactive | inactive | inactive | inactive |
| Cc1ccnc(NC(c2cccc(Cl)c2Cl)c2ccc3cccnc3c2O)c1 (stereo not given) | 38% | 46% | 7% | 86% (active) | inactive | inactive | inactive | inactive |
| CN(Cc1ccc(-c2ccc(C(F)(F)F)cc2)cc1)C(=O)Cn1c(CCc2cccc(F)c2F)cc(=O)c2ccc(OCCCN3CCCCC3)cc21 | 90% (active) | 79% (active) | 5% | 103% (active) | inactive | inactive | inactive | inactive |
| C=CCOc1ccc(CNC2CCN(Cc3ccccc3)CC2)cc1Br | 8% | 9% | -2% | 92% (active) | inactive | inactive | inactive | inactive |
| COc1ccc2ncc(F)c(CCN3CCC(NCc4cc5c(cn4)OCCS5)CC3)c2c1 | 40% | 4% | -6% | 89% (active) | inactive | inactive | inactive | inactive |
| CCN(Cc1ccc(-c2ccc(C(F)(F)F)cc2)cc1)C(=O)Cn1c(SCc2cccc(F)c2F)cc(=O)c2cc(CN3CCCCC3)ccc21 | 50% (active) | 95% (active) | 2% | 101% (active) | inactive | inactive | inactive | inactive |
| O=C(NCCCN1CCC(Cc2ccccc2)CC1)c1cc2c(Cl)nc3ccccc3c2s1 | 40% | 22% | -3% | 98% (active) | inactive | inactive | inactive | inactive |
| COc1ccc(-c2cccc(CNCc3ccc(F)cc3)c2)cc1S(=O)(=O)NCCN1CCCC1 | 16% | 20% | 4% | 101% (active) | inactive | inactive | inactive | inactive |
| Cc1cc(NN=Cc2ccc(F)cc2)c2cc(C(F)(F)F)ccc2n1 | 99% (active) | 2% | -2% | 101% (active) | inactive | inactive | inactive | inactive |
| COc1cc(NC(=O)/C=C/c2cccc3cc[nH]c23)ccc1OCCN(C(C)C)C(C)C | 51% (active) | 11% | 5% | 99% (active) | inactive | inactive | inactive | inactive |
| COc1ccccc1N=C1SC(=Cc2cn(CC(=O)N3CCCc4ccccc43)c3ccccc23)C(=O)N1C1CCCCC1 | 99% (active) | 10% | 2% | 100% (active) | inactive | inactive | inactive | inactive |
| CC1CN(Cc2ccc(-c3ccc(-c4nc5ccc(F)cc5[nH]4)s3)cc2)CC(C)O1 (stereo not given) | 89% (active) | 35% | -10% | 88% (active) | inactive | inactive | inactive | inactive |
| CN1CCCC(CN2CCN(Cc3cccc(-c4csc(-c5nc6ccccc6[nH]5)c4)c3)CC2)C1 (stereo not given) | 100% (active) | 65% (active) | -4% | 100% (active) | inactive | inactive | inactive | inactive |
